Assay results reported in PubChem BioAssay (NCATS).
Values joined by “and” are separate entries in the source; they are usually repeats but may differ in a detail not shown here. Equal entries are not always repeated. Inconclusive results are not listed. Where a call stands in place of a potency, no number is given. The source holds several records for some structures; these can differ, active in one and inactive in another. Values without a mark were called inactive. Active and inactive are the calls of the source. Calls follow the shape of the dose curve; as a rule, active = well fitted curve in the direction sought with a large enough effect; inconclusive = small, poorly fitted or top-dose-only effect, or another doubt; inactive = no such curve, though single readings can be large; an effect the other way counts as inactive or inconclusive.

Assays:
KB-3-1 = experiment: Cytotoxic Profiling of Annotated Libraries Using Quantitative High-Throughput Screening (AID 1296008); settings: Five cell lines viability, CellTiter-Glo ATP luminescence, 48-72 h; max response: stronger effect = lower value; also: nearly all actives have a fitted effect of over 60% in size; also: potency is read from the fitted curve at half-maximal effect
Summary of the method: (§1)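 Cells exposed to compounds for 48 or 72 hr at 37 degrees Celsius. Viability read as ATP-coupled luminescence with CellTiter-Glo after 10 min at room temperature.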

NIH3T3 [1] = experiment: as above; settings: Five cell lines viability, CellTiter-Glo ATP luminescence, 48-72 h; max response: stronger effect = lower value
Summary of the method: as §1

MCC-13 = experiment: qHTS assay to identify novel small-molecules to repurpose for Merkel cell carcinoma treatment (AID 1296009); settings: MCC and control cell lines, CellTiter-Glo viability, 72 h; series mostly up to 46 µM; also: nearly all actives have a fitted effect of over 60% in size
Summary of the method: (§2)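 CellTiter-Glo luminescence after 72 hr compound exposure at 37 degree celsius gave cell viability. Libraries NPC and MIPE were run as 8- and 11-point dose responses; RLUs normalized to DMSO (negative) and no-cell (cytotoxicity) controls.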

MCC-26 = experiment: as above; settings: MCC and control cell lines, CellTiter-Glo viability, 72 h; series mostly up to 46 µM
Summary of the method: as §2

MKL-1 = experiment: as above; settings: MCC and control cell lines, CellTiter-Glo viability, 72 h; series mostly up to 46 µM
Summary of the method: as §2

MKL-2 = experiment: as above; settings: MCC and control cell lines, CellTiter-Glo viability, 72 h; series mostly up to 46 µM
Summary of the method: as §2

NIH3T3 [2] = experiment: as above; settings: MCC and control cell lines, CellTiter-Glo viability, 72 h; series mostly up to 44.8 µM
Summary of the method: as §2

UISO = experiment: as above; settings: MCC and control cell lines, CellTiter-Glo viability, 72 h; series mostly up to 46 µM
Summary of the method: as §2

WaGa = experiment: as above; settings: MCC and control cell lines, CellTiter-Glo viability, 72 h; series mostly up to 46 µM
Summary of the method: as §2

C33A = experiment: Primary qHTS to identify gynecologic anti-cancer compounds using libraries of approved drugs and bioactive compounds (AID 1345084); settings: Gynecologic cancer cell panel viability, ATPlite luminescence, 48 h; series mostly up to 57.5 µM; also: nearly all actives have a fitted effect of over 55% in size
Summary of the method: (§3)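 Luminescence from the ATPlite ATP-monitoring reagent indicates viable cell number; lower signal means cytotoxicity. Cells received compound 16 h after seeding and were exposed for 48 h across five concentrations.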

CAOV3 = experiment: as above; settings: Gynecologic cancer cell panel viability, ATPlite luminescence, 48 h; series mostly up to 57.5 µM
Summary of the method: as §3

CASKI = experiment: as above; settings: Gynecologic cancer cell panel viability, ATPlite luminescence, 48 h; series mostly up to 57.5 µM
Summary of the method: as §3

Es-2 = experiment: as above; settings: Gynecologic cancer cell panel viability, ATPlite luminescence, 48 h; series mostly up to 57.5 µM
Summary of the method: as §3

HeLa = experiment: as above; settings: Gynecologic cancer cell panel viability, ATPlite luminescence, 48 h; series mostly up to 57.5 µM
Summary of the method: as §3

Hek293T [3] = experiment: as above; settings: Gynecologic cancer cell panel viability, ATPlite luminescence, 48 h, control line for the selectivity index; series mostly up to 57.5 µM
Summary of the method: as §3

JEG-3 = experiment: as above; settings: Gynecologic cancer cell panel viability, ATPlite luminescence, 48 h; series mostly up to 57.5 µM
Summary of the method: as §3

OV90 = experiment: as above; settings: Gynecologic cancer cell panel viability, ATPlite luminescence, 48 h; series mostly up to 57.5 µM
Summary of the method: as §3

PA-1 = experiment: as above; settings: Gynecologic cancer cell panel viability, ATPlite luminescence, 48 h; series mostly up to 57.5 µM
Summary of the method: as §3

HEK293T [4] = experiment: qHTS assay to identify novel small-molecules to repurpose for Merkel cell carcinoma treatment (AID 1296009); settings: MCC and control cell lines, CellTiter-Glo viability, 72 h; at 44.8 µM (top of the series) unless noted; also: nearly all actives have a fitted effect of over 60% in size
Summary of the method: as §2

HACAT = experiment: as above; settings: MCC and control cell lines, CellTiter-Glo viability, 72 h
Summary of the method: as §2

[5] = at 44.8 µM (top of the series) unless noted

C[C@@]1(c2cc(-c3cncnc3)c(F)cc2F)CCSC(N)=N1
max response (KB-3-1): -3.27% | outcome (KB-3-1): inactive | max response (NIH3T3 [1]): -1.07% | outcome (NIH3T3 [1]): inactive | Potency (MCC-13): inactive | Potency (MCC-26): inactive | Potency (MKL-1): inactive | Potency (MKL-2): inactive | Potency (NIH3T3 [2]): inactive | Potency (UISO): inactive | Potency (WaGa): inactive | Potency (C33A): inactive | Potency (CAOV3): inactive | Potency (CASKI): inactive | Potency (Es-2): inactive | Potency (HeLa): inactive | Potency (Hek293T [3]): inactive | Potency (JEG-3): inactive | Potency (OV90): inactive | Potency (PA-1): inactive

CCN1C[C@H](C)n2c(c(O)c3c(=O)n(Cc4ccc(F)c(Cl)c4)nc(C(=O)NC)c32)C1=O
max response (KB-3-1): 3.26% and 8.63% | outcome (KB-3-1): inactive | max response (NIH3T3 [1]): 0.921% and -1.89% | outcome (HEK293T [4]): inactive | Potency (MCC-13): inactive | Potency (MCC-26): inactive | Potency (MKL-1): inactive | Potency (MKL-2): inactive | Potency (UISO): inactive | Potency (WaGa): inactive | Potency (C33A): inactive | Potency (CAOV3): inactive | Potency (CASKI): inactive | Potency (Es-2): inactive | Potency (HeLa): inactive | Potency (Hek293T [3]): inactive | Potency (JEG-3): inactive | Potency (OV90): inactive | Potency (PA-1): inactive

CN1C(=O)C(Cc2c[nH]c3ccccc23)NC1=S (stereo not drawn)
max response (KB-3-1): 2.81% | outcome (KB-3-1): inactive | max response (NIH3T3 [1]): -1.6% and -5.02% | outcome (HACAT; at 17.4 µM (top of the series)): inactive | outcome (HACAT; at 44.8 µM (top of the series)): inactive | outcome (HEK293T [4]): inactive | Potency (MCC-13): inactive | Potency (MCC-26): inactive | Potency (MKL-1): inactive | Potency (MKL-2): inactive | Potency (UISO): inactive | Potency (WaGa): inactive | Potency (CAOV3): inactive | Potency (CASKI): inactive | Potency (Es-2): inactive | Potency (HeLa): inactive | Potency (Hek293T [3]): inactive | Potency (JEG-3): inactive | Potency (OV90): inactive | Potency (PA-1): inactive

COc1nccc(-c2c(-c3ccc(F)cc3)ncn2C2CCNCC2)n1
max response (KB-3-1): -17.7% | outcome (KB-3-1): inactive | max response (NIH3T3 [1]): -16.2% | Potency (MCC-13): inactive | Potency (MCC-26): inactive | Potency (MKL-1): inactive | Potency (MKL-2): inactive | Potency (UISO): inactive | Potency (WaGa): inactive | Potency (C33A): inactive | Potency (CASKI): inactive | Potency (Es-2): inactive | Potency (HeLa): inactive | Potency (Hek293T [3]): inactive | Potency (JEG-3): inactive

CN(C)c1nc(Cc2ccc(NC(=O)c3ccc(C(F)(F)F)cc3)cc2)nc(N(C)C)c1CC(=O)O
max response (KB-3-1): 4.62% | outcome (KB-3-1): inactive | max response (NIH3T3 [1]): -4.49% and 4.34% | outcome (HACAT; [5]): inactive | outcome (HEK293T [4]): inactive | Potency (MCC-13): inactive | Potency (MCC-26): inactive | Potency (MKL-1): inactive | Potency (MKL-2): inactive | Potency (UISO): inactive | Potency (WaGa): inactive | Potency (C33A): inactive | Potency (CASKI): inactive | Potency (Es-2): inactive | Potency (HeLa): inactive | Potency (Hek293T [3]): inactive | Potency (JEG-3): inactive | Potency (OV90): inactive | Potency (PA-1): inactive

CCOC(=O)[C@H](CCc1ccccc1)N[C@@H](C)C(=O)N1CCCC1C(=O)O (stereo partly drawn)
max response (KB-3-1): 2.47% | outcome (NIH3T3 [1]): inactive | outcome (HACAT; [5]): inactive | outcome (HEK293T [4]): inactive | Potency (MCC-13): inactive | Potency (MCC-26): inactive | Potency (MKL-1): inactive | Potency (MKL-2): inactive | Potency (NIH3T3 [2]): inactive | Potency (UISO): inactive | Potency (WaGa): inactive

COc1nc(C)cnc1NS(=O)(=O)c1cccnc1-c1ccc(-c2nnco2)cc1
max response (KB-3-1): -0.147% | outcome (KB-3-1): inactive | max response (NIH3T3 [1]): -2.15% | outcome (NIH3T3 [1]): inactive | outcome (HACAT; [5]): inactive | outcome (HEK293T [4]): inactive | Potency (MCC-13): inactive | Potency (MCC-26): inactive | Potency (MKL-1): inactive | Potency (MKL-2): inactive | Potency (NIH3T3 [2]): inactive | Potency (UISO): inactive | Potency (WaGa): inactive | Potency (C33A): inactive | Potency (CAOV3): inactive | Potency (CASKI): inactive | Potency (Es-2): inactive | Potency (HeLa): inactive | Potency (Hek293T [3]): inactive | Potency (JEG-3): inactive | Potency (OV90): inactive | Potency (PA-1): inactive

CN1CCC(COc2cnc(-c3cccc(Cn4nc(-c5cccc(C#N)c5)ccc4=O)c3)nc2)CC1
max response (KB-3-1): -7.63% | Potency (NIH3T3 [1]): 16.4 µM (active) | max response (NIH3T3 [1]): -5.81% | outcome (HACAT; [5]): inactive | outcome (HEK293T [4]): inactive | Potency (MCC-13): inactive | Potency (MCC-26): inactive | Potency (UISO): inactive | Potency (WaGa): inactive | Potency (C33A): inactive | Potency (CASKI): inactive | Potency (Es-2): inactive | Potency (HeLa): inactive | Potency (Hek293T [3]): inactive | Potency (OV90): inactive | Potency (PA-1): inactive

COc1ccc(CCC(=O)Nc2nc3ccc(Cl)cc3s2)cc1OC
max response (KB-3-1): -8.12% and -15.4% | max response (NIH3T3 [1]): -12.1% | outcome (NIH3T3 [1]): inactive | outcome (HACAT; [5]): inactive | Potency (MCC-13): inactive | Potency (MCC-26): inactive | Potency (MKL-1): inactive | Potency (MKL-2): inactive | Potency (NIH3T3 [2]): inactive | Potency (UISO): inactive | Potency (WaGa): inactive | Potency (C33A): inactive | Potency (CASKI): inactive | Potency (Es-2): inactive | Potency (HeLa): inactive | Potency (Hek293T [3]): inactive | Potency (JEG-3): inactive | Potency (OV90): inactive | Potency (PA-1): inactive

COc1ccnc(CS(=O)c2nc3ccc(OC(F)F)cc3[nH]2)c1OC (stereo not drawn)
max response (KB-3-1): -0.194% and 5.88% | max response (NIH3T3 [1]): -24% | outcome (NIH3T3 [1]): inactive | outcome (HACAT; [5]): inactive | outcome (HEK293T [4]): inactive | Potency (MCC-13): inactive | Potency (MCC-26): inactive | Potency (MKL-1): inactive | Potency (NIH3T3 [2]): inactive | Potency (UISO): inactive | Potency (WaGa): inactive | Potency (C33A): inactive | Potency (CASKI): inactive | Potency (Es-2): inactive | Potency (HeLa): inactive | Potency (Hek293T [3]): inactive | Potency (JEG-3): inactive | Potency (PA-1): inactive

c1ccc(CNc2nc(N3CCOc4ccccc43)nc3c2CCCC3)cc1
max response (KB-3-1): 8.67% and -13.6% | max response (NIH3T3 [1]): 3.56% | outcome (NIH3T3 [1]): inactive | Potency (MCC-13): inactive | Potency (MCC-26): inactive | Potency (MKL-1): inactive | Potency (MKL-2): inactive | Potency (NIH3T3 [2]): inactive | Potency (UISO): inactive | Potency (WaGa): inactive | Potency (C33A): inactive | Potency (CAOV3): inactive | Potency (CASKI): inactive | Potency (Es-2): inactive | Potency (HeLa): inactive | Potency (Hek293T [3]): inactive | Potency (JEG-3): inactive | Potency (OV90): inactive | Potency (PA-1): inactive
